In the library only some 3.6% were active in any assay of this set; here they are far more common.
aSyn rescue: alpha-synuclein toxicity inhibition in yeast. Yeast expressing alpha-synuclein, growth rescue, BacTiter-Glo, 24 h. Potency, µM (highest dose often 46.1 µM), hits mostly activators. 370,000 compounds, 0.14% hits. AID 652106; further: nearly all actives have a fitted effect of over 65% in size
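Rescue of yeast growth: cells expressing toxic alpha-synuclein, induced in galactose at OD600 0.02, incubated with compound 24 h at 30 C. ATP luminescence quantified growth; inhibitors of toxicity appear as activators.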
TDP-43 yeast inh: rescues yeast growth from TDP-43 toxicity; AID 652104; 410,000 compounds, 1.8% hits; TDP-43 expressing yeast growth rescue, BacTiter-Glo, 24 h; Potency, µM (top dose mostly 46.1 µM), hits mostly activators; further: nearly all actives have a fitted effect of over 50% in size
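Cell-based yeast growth screen: TDP-43 expression induced in galactose, inoculum OD600=0.02 after raffinose pregrowth to mid-log. Read-out BacTiter-Glo luminescence at 24 hr, 30 deg C; inhibition of toxicity seen as signal increase.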
FUS yeast rescue: rescues growth of FUS-expressing yeast; S. cerevisiae FUS-expressing, growth rescue, OD600, 24 h; 390,000 compounds, 0.24% hits; Potency, µM (doses to about 76.6 µM), most hits filed as activators; AID 1347120; further: nearly all actives have a fitted effect of over 55% in size
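Absorbance at 600 nm, taken 24hr after compound addition, measured rescue of FUS-yeast growth at 30C. Induction used 2% galactose with seeding at OD 0.005. Controls: CP55940 from 92uM final, DMSO only.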
Mm-Cpn inhibitor: blocks the Methanococcus maripaludis chaperonin Mm-Cpn. purified Mm-Cpn ATPase, ADP Transcreener TR-FRET. Potency, µM (titrated, usually from 76.9 µM), most hits filed as inhibitors. 330,000 compounds, 0.031% hits. AID 504842; further: nearly all actives have a fitted effect of over 80% in size
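ATPase read-out: TR-FRET ADP immunoassay (anti-ADP Eu cryptate vs ADP-d2), ex 320 nm, em 590/665 nm; signal drops as ADP forms. Enzyme 25 nM, ATP 10 uM, 30 min at 37°C after 10 min compound preincubation.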
ClpP mod: qHTS Assay for Activators of ClpP; ATP-dependent Clp protease proteolytic subunit (Bacillus subtilis (strain 168)), P80244; purified B. subtilis ClpP, FRET peptide cleavage, 20 min; 340,000 compounds, 1.9% hits; Potency, µM (top dose mostly 57.5 µM); active means well fitted falling curve with a large enough effect; inconclusive means small, poorly fitted or top-dose-only effect; inactive means no such curve, though single readings can be large or run the other way; further: the source files actives as falling curves though it sought activators and does not explain the sign; nearly all actives have a fitted effect of over 65% in size
Target sequence (P80244 whole entry, looked up): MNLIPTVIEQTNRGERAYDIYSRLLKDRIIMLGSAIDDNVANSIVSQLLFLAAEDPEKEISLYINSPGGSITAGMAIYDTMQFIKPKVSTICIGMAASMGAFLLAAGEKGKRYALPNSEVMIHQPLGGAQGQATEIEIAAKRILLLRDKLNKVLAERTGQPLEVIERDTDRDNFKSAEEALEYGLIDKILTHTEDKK
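Purified B. subtilis ClpP, 10 microg/mL final in Tris/HCl pH8 with KCl, BSA, glycerol and Tween-20, cleaved an Abz/nitrotyrosine-quenched decapeptide. Fluorescence (ex 320, em 430) was read at 0 and 20 min at room temperature. Delta was normalized to 5.8 microM ADEP and DMSO/no-enzyme controls.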
Abeta rescue: A-beta toxicity reversal in yeast; 410,000 compounds, 0.063% hits; yeast expressing A-beta42, growth rescue, OD600, 48 h; response scale: 0% DMSO, 100% iron-clioquinol control; Potency, µM (doses to about 46.1 µM), hits mostly activators; further: nearly all actives have a fitted effect of over 55% in size
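Yeast growth medium received pinned compounds, then yeast cells expressing toxic A-beta were added; plates incubated at 30 C for 48 hr. Growth read as absorbance at 600 nm, normalized to DMSO and equimolar FeCl3 plus clioquinol controls.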
Numbers stand for hits; i = inactive; ? = inconclusive; nt = not tested or not shown; [ ] = dose if it differs, or a comment. Unless noted, the call rests on the fitted dose curve; in most records, active means well fitted curve in the direction sought with a large enough effect; inconclusive means small, poorly fitted or top-dose-only effect, or another doubt; inactive means no such curve, though single readings can be large; an effect the other way counts as inactive or inconclusive.

SMILES	aSyn rescue	TDP-43 yeast inh	FUS yeast rescue	Mm-Cpn inhibitor	ClpP mod	Abeta rescue
O=C(NCc1ccc(Cl)cc1Cl)c1cccc(N2CCCS2(=O)=O)c1	nt	i	i	nt	i	i
CCOC(=O)CC[C@H]1CC[C@]2(CCCN(Cc3ccccc3)C2)O1	nt	nt	i	nt	nt	nt
CCc1ccc(OCC(=O)Nc2ccc(-c3cc4ccccc4oc3=O)c(OC)c2)cc1	i	i	nt	i	35.5µM	i
CCOc1ccccc1-c1ccc(C(=O)NCc2ccccc2)o1	i	16µM	i	i	i	i
Cc1c(C(=O)NCCc2ccc(Cl)cc2)sc2nc3n(c(=O)c12)CCCC3	nt	18µM	?	nt	i	i
CC(C)N1CCc2c(sc(NC(=S)NC(=O)c3ccccc3)c2C#N)C1	i	i	i	i	nt	i
COc1ccccc1NC(=O)Cn1nc(-c2ccc(C)cc2)c2c(c1=O)CCCC2	nt	32µM	i	nt	i	i
CCCCN(C)CCNC(=O)c1cc2c(-c3ccccc3F)nn(C)c2s1	i	i	i	i	25µM	i
COc1ccc(-c2ccc(-c3noc(-c4cccc(OC)c4)n3)c(OC)n2)cc1	i	i	i	i	3.2µM	i
CCC(=O)Oc1cc(C(C)(C)C)cc2cc(-c3nc(-c4ccc(OC)cc4OC)no3)c(=O)oc12	nt	i	i	nt	i	i
CC(=O)N1CCc2cc(S(=O)(=O)NCCC(=O)N(C)Cc3ccccc3F)ccc21	nt	nt	i	nt	nt	nt
CC(C)n1cc(-c2ccc(Cl)cc2)cc(C#N)c1=O	i	i	i	i	31.6µM	i
CC1CCc2c(C(=O)NCCN3CCOCC3)csc2C1 (stereo not given)	i	i	i	i	i	i
CN(C)c1cccc(Oc2nc3c(c(=O)n(C)c(=O)n3C)n2C)c1	i	i	i	i	i	i
O=C(COC(=O)c1c2ccccc2cc2ccccc12)NCC(F)(F)F	i	16µM	nt	i	?	i
CN(C)CC#CCCCCCCC#CCN(C)C	nt	nt	nt	i	nt	nt
CC(C)c1ccc(-c2noc(SCC(=O)N3CCCCC3C)n2)cc1 (stereo not given)	nt	?	i	nt	i	i
COc1ccc(-c2noc(CN(C(=O)C(C)Oc3ccc(C)cc3)C(C)C)n2)cc1 (stereo not given)	nt	35µM	i	nt	i	i
O=C(N/N=C/C=C/c1ccccc1)NC1CCCCC1	?	17.8µM	i	i	i	?
COc1ccc(OC)c(/C=C/C(=O)c2ccc3c(c2)OCCO3)c1	i	11.2µM	i	i	i	i
Cn1c(=O)c2c(ncn2CCOc2cccc(Br)c2)n(C)c1=O	i	14µM	i	i	i	i
Cc1ccc(NC(=O)c2cc(C)nn2-c2ccccc2)cc1	i	18µM	i	i	i	i
CCn1cc2c(c1-c1cccc(C)c1)c(=O)n(C)c(=O)n2C	i	i	i	i	i	i
COc1cc(NC(=O)CSc2nc3nc(C)c(Cc4ccccc4)c(C)n3n2)cc(OC)c1	nt	i	?	nt	?	i
O=C(NC1CCCC1)c1cccc(Cn2cc([N+](=O)[O-])cn2)c1	i	i	nt	i	16µM	i
SMILES	aSyn rescue	TDP-43 yeast inh	FUS yeast rescue	Mm-Cpn inhibitor	ClpP mod	Abeta rescue
COc1ccc(NC(=O)c2cc(-c3cc(Cl)ccc3C)n[nH]2)cc1OC	i	20µM	i	nt	i	i
Cc1ccc(-c2nc(SCCOc3ccccc3C)n3[nH]c(=O)cc3n2)cc1	nt	i	i	nt	i	i
CSc1nc(NCCOCCO)c2sc3nc(-c4ccco4)c4c(c3c2n1)CCC4	i	i	?	i	i	i
Cc1ccc(CNC(=O)c2ccccc2NC(=O)c2nsc3ccccc23)cc1	nt	i	i	nt	i	i
COC(=O)C1=C(C)N(c2ccc(C(=O)OC)cc2)C(=O)C1	i	i	i	i	i	i
C=CCN1C(=O)[C@@H](CC(=O)N2CCN(C(=O)C3CC3)CC2)[C@]2(C(=O)OCC)CCCCC/C=C/12	nt	nt	i	nt	nt	nt
O=C(OCc1cccc(Cl)c1)c1cc([N+](=O)[O-])ccc1N1CCOCC1	i	20µM	i	i	i	i
Cc1cc2c(c(=O)n1Cc1ccccc1)C1O[C@](CCCCN3C(=O)c4ccccc4C3=O)(Cc3cc(C#N)ccc31)O2	nt	nt	nt	i[15.4 µM]	nt	nt
CC(C)(C)c1ccc(C(=O)Nc2nc3nc(-c4ccccc4)cc(=O)n3[nH]2)cc1	nt	?	i	nt	i	i
CCc1cc(C(=O)Nc2c(C)nn(Cc3ccccc3Cl)c2C)no1	nt	?	i	nt	i	i
CC(=O)c1ccc(NC(=O)c2nc(-c3ccccc3)n(-c3ccc(Cl)cc3)n2)cc1	nt	7.9µM	i	nt	i	i
CCOC(=O)C1=C(C)Nc2sc(C(=O)c3ccc(C)cc3)c(N)c2C1c1ccc(C(=O)OC)cc1 (stereo not given)	i	i	i	i	8.91µM	i
Cc1ccc(C)c(NC(=O)CSc2nnc(-c3cc4occc4n3C)n2-c2ccccc2C)c1	nt	i	?	nt	i	i
CCOC(=O)N1CCN(c2ccc(S(=O)(=O)N3CCOCC3)cn2)CC1	i	i	nt	i	28.2µM	i
CNC(=O)COc1ccccc1C(=O)Nc1ccc2c(c1)oc1ccccc12	i	i	i	i	3.98µM	i
Cn1cccc1CNC(=O)Nc1ccc(Cl)cc1	i	i	?	i	i	i
O=[N+]([O-])c1ccccc1C=Nn1c(-c2cc(-c3ccccc3)n[nH]2)n[nH]c1=S	nt	nt	i	nt	nt	nt
O=C(Cn1c(=O)nc(-c2ccccc2)c2ccccc21)NCc1ccc(F)cc1	nt	i	i	nt	i	i
C[C@H](CO)N1C[C@H](C)[C@@H](CN(C)S(=O)(=O)c2ccc(Cl)cc2)Oc2ccc(NS(=O)(=O)c3ccccc3)cc2CC1=O	i	i	10µM	i	i	i
Cc1ccc(C(=O)N(Cc2nc(-c3ccc(C)cc3)no2)C(C)C)cc1	i	i	i	i	i	i
Nc1c(S(=O)(=O)c2cccs2)c2nc3ccccc3nc2n1/N=C/c1cccc(O)c1	i	?	i	i	2.8µM	i
CC(C)CCNC(=O)CN1C(=O)CSc2ccc(S(=O)(=O)N3CCCCC3)cc21	nt	i	i	nt	i	i
CCC(C)(C)n1nnnc1C(c1cccnc1)N1CCC(Cc2ccccc2)CC1 (stereo not given)	?	10µM	i	i	nt	i
CCCCC(=O)Nc1cc(N(C)C)nc2ccccc12	i	i	i	i	8.9µM	i
COC(=O)c1cc2c(s1)c1cnn(Cc3ccccc3F)c(=O)c1n2C	nt	nt	nt	i	nt	nt
SMILES	aSyn rescue	TDP-43 yeast inh	FUS yeast rescue	Mm-Cpn inhibitor	ClpP mod	Abeta rescue
Cc1ccc(CN(C(=O)c2ccc([N+](=O)[O-])cc2)c2ccccn2)cc1	nt	i	i	nt	i	i
FC(F)(F)C(F)(F)C(F)(F)c1nc2ccccc2[nH]1	i	nt	nt	nt	i	nt
O=C(N(c1ccccc1)c1ccccc1)N(c1ccccc1)c1ccccc1	i	i	i	i	i	i
Cc1cccc(-c2noc(CN(C(=O)C34CC5CC(CC(C5)C3)C4)C(C)C)n2)c1	i	i	nt	i	32µM	i
CCOC(=O)C1CCCN(C(=O)c2ccc3nc(-c4ccc(OC)c(OC)c4)c(-c4ccc(OC)c(OC)c4)nc3c2)C1 (stereo not given)	i	i	?	i	i	i
CNC(=O)COc1ccc(Nc2nnc(-c3ccc(C)c(S(=O)(=O)NC(C)(C)C)c3)c3ccccc23)cc1	nt	i	i	nt	i	i
CCN1CCN(Cc2c(O)ccc3c(=O)c(Oc4ccccc4C(C)C)c(C(F)(F)F)oc23)CC1	nt	i	i	nt	i	i
Cc1ccc(CNS(=O)(=O)c2ccc(Cl)s2)cc1	i	13µM	i	nt	i	i

Bioassay records: PubChem BioAssay, National Center for Advancing Translational Sciences (NCATS)
